Experimental findings from patent US20220289795, “EFFICIENT METHOD FOR PREPARING PPR PROTEIN AND USE OF THE SAME” (EditForce, Inc., published 2022) are described below.

In the experiment the target is T1, NL_v2_PPR14 (Artificial Sequence).
T1 chain: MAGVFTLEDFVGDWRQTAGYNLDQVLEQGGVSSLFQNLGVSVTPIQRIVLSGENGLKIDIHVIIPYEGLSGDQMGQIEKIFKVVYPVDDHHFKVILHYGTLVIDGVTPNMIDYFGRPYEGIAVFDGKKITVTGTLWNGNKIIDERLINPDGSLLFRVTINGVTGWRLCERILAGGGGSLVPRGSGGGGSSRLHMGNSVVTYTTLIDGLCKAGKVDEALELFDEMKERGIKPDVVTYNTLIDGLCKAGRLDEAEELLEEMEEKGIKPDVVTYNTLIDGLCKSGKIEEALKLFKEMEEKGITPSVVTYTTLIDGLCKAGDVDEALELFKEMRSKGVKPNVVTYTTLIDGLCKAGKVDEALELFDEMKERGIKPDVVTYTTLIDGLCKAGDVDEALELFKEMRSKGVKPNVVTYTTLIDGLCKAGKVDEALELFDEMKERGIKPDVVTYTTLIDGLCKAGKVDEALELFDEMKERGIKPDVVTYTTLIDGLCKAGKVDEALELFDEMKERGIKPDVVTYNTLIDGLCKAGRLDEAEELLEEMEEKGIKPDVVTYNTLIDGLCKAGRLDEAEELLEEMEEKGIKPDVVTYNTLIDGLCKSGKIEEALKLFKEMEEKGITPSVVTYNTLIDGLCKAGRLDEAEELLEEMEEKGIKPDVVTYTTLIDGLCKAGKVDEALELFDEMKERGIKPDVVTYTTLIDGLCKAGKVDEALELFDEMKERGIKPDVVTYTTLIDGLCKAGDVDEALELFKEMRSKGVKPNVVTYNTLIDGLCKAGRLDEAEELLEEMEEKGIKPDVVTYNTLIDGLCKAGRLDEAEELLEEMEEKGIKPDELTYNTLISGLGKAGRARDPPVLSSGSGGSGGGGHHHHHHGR
Kind of experiment: RPB-ELISA. The following applies: tags: N-terminal luciferase, C-terminal 6xHis; label: 5'-biotin; ssRNA. As for the experimental part: RNA probes consisting of a designed 30-base sequence containing 18 bases of the target sequence and modified by biotinylation at the 5′ end (RNA_1, RNA_2, RNA_3, RNA_4, and RNA_5, SEQ ID NOS: 61 to 65) were synthesized (Grainer). To a streptavidin-coated plate (Thermo fisher), the 5′-end biotinylated RNA probes were added, reaction was allowed at room temperature for 30 minutes, and the plate was washed with a lysis buffer (20 mM Tris-HCl, pH 7.6, 150 mM NaCl, 5 mM MgCl₂, 0.5% NP-40, 1 mM DTT, 0.1% BSA). For background measurement, wells to which RNA was not added, but 100 μL of the lysis buffer, 1 μL of 100 mM DTT, and 1 μL of 40 unit/4 RNase inhibitor (Takara, 2313A) were added were also prepared. Then, 200 μL of a blocking buffer (20 mM Tris-HCl, pH 7.6, 150 mM NaCl, 5 mM MgCl₂, 0.5% NP-40, 1 mM DTT, 1% BSA) was added, and the plate surface was blocked at room temperature for 30 minutes. Then, 100 μL of E. coli lysate containing luciferase-fused PPR protein having a luminescence level of 1.5×10⁸ LU/μL was added to each well, and the binding reaction was allowed at room temperature for 30 minutes. The well was washed 5 times with 200 μL of a washing buffer (20 mM Tris-HCl, pH 7.6, 150 mM NaCl, 5 mM MgCl₂, 0.5% NP-40, 1 mM DTT). […] The background (luminescence signal value obtained with adding the PPR protein and without adding RNA) was subtracted from the luminescences of the samples to which a solution containing each RNA and PPR protein was added, and the obtained values were used as the binding powers between the PPR protein and RNA.
By using the v2 motif, PPR proteins for 23 kinds of target sequences (T_1 to T_3, and T_5 to T_24, SEQ ID NOS: […]) were prepared (NL_v2_PPR1 to 3, and NL_v2_PPR5 to 24, SEQ ID NOS: 56 to 58 and 70 to 88), and RPB-ELISA was used to analyze bindings of all the combinations. The experimental method was the same as that used in Example 3.
In general terms: ELISA stands for enzyme-linked immunosorbent assay.
With GGUUAGAGAUACAGUGUG, the binding signal is 22 log2 luminescence.
